Assay outcomes (PubChem)
Cycloheximide cs: counter-screen for Shiga toxin inhibitors: cycloheximide protein synthesis inhibition | AID 2314 | cell reporter, cycloheximide protein synthesis inhibition counterscreen | max response, % | 300,000 compounds, 12% hits; in the data active = max response mostly above about 13%, no sharp cut-off; inactive = mostly below about 14%; note: read at 38.3 µM for the half of the compounds with a filed dose; 0% is about no effect
Pf growth 96h: P. falciparum growth inhibition at 96 hour, primary screen for plastid delayed-death inhibitors; 320,000 compounds, 6.9% hits; AID 504834; Potency, µM (top dose mostly 28.7 µM), for the others: at the top dose activity change, negative = inhibition, usual class: inhibitors; P. falciparum luciferase reporter growth, 96 h; note: potency is the fitted concentration of half-maximal effect; % is set by controls: 0 for no effect and ±100 for the full control effect
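P. falciparum expressing integrated firefly luciferase grown in erythrocytes (2% hematocrit, 0.05% parasitemia final) with compounds for 96 hours at 37 C, 5% CO2. Growth inhibition read as loss of luminescence after adding luciferase detection reagent.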
Pf growth 48h: inhibits P. falciparum growth in the first generation, 48 h. 310,000 compounds, 5.9% hits. P. falciparum luciferase growth in erythrocytes, 48 h. Potency, µM (doses to about 28.7 µM), for inactives: at the top dose activity change, negative = inhibition, hits mostly inhibitors; note: potency is the fitted concentration of half-maximal effect; % is set by controls: 0 for no effect and ±100 for the full control effect
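Compounds are pin-transferred into medium, infected erythrocytes (2% hematocrit, 0.1% parasitemia final) are added, and plates sit one parasite generation at 37 C in 5% CO2. Detection reagent is then added and luminescence measured.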
HCMV inh: blocks human cytomegalovirus replication. HFF cells, HCMV-luciferase reporter, 72 h; stronger effect = lower value. activity change, negative = inhibition, % at 57.5 µM. 410,000 compounds, 4.5% hits; in the data active = activity change below about -60%; inconclusive = no clear call, values can overlap the other calls; inactive = above about -39%; note: % is set by controls: 0 for no effect and ±100 for the full control effect
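Compounds were evaluated in HFFs infected with an HCMV luciferase reporter virus (MOI 1 PFU/cell). Luciferase in lysates collected 72 h post infection served as the replication measure.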
HCV inhibitor: inhibitors of hepatitis C virus infection | Huh7.5.1 HCVcc-Cre infection, luciferase reporter, 44 h | Potency, µM (highest dose often 41.8 µM), for inactives: top-dose activity change, negative = inhibition, actives largely listed as inhibitors | 340,000 compounds, 3.4% hits | AID 651820; note: potency is the fitted concentration of half-maximal effect; % is set by controls: 0 for no effect and ±100 for the full control effect
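Antiviral activity was scored by luciferase reporter output from cells infected with HCVcc-Cre (~0.5 moi) in presence of compound, 44 h infection period, cells seeded 1,000/well 4 h prior.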
Shiga inhibitor: Shiga toxin inhibition. Vero cells, Shiga toxin protein synthesis inhibition reporter. inhibition, % at 38.7 µM. 290,000 compounds, 9.2% hits. AID 2315; in the data active = inhibition mostly above about 28%, no sharp cut-off; inactive = mostly below about 43%; note: 0% is about no effect
Starred values were filed as active, the others as inactive; ? = inconclusive; . = no result shown; + = active, no number. Most compounds without a hit are left out; they make up all but 21% or so of the library. Unless noted, calls come from the whole dose curve; as a rule, active = well fitted inhibition curve with a large enough effect; inconclusive = small, poorly fitted or top-dose-only effect, or another doubt; inactive = no such curve, though single readings can be large or run the other way.

SMILES	Cycloheximide cs	Pf growth 96h	Pf growth 48h	HCMV inh	HCV inhibitor	Shiga inhibitor
CCc1ccc2nc(SCC(=O)Nc3ccccc3N3CCOCC3)c(C#N)cc2c1	5.1	-53.6%	9.28µM*	-30.3	-14.7%	5.8
CCCc1cc(NCc2ccccn2)n2c(nc3ccccc32)c1C#N	6.0	9.3%	1.85µM*	19.2	12.6µM*	-14.1
CCOC(=O)C1CCCN(S(=O)(=O)c2ccc3c(c2)N(C(C)=O)CCO3)C1 (stereo not given)	-3.0	-1.6%	9.5%	4.9	11.8%	-6.2
Cc1ccc(C(=O)CNc2ccccc2)cc1	34.0*	44.7%	32.8%	-24.2	-9.5%	47.0*
Cc1c(NC(=O)CN2C(=O)NC(C)(c3ccc(Cl)cc3)C2=O)c(=O)n(-c2ccccc2)n1C (stereo not given)	.	0.9%	-24.7%	-33.1	5.3%	.
CCCNc1c(NS(=O)(=O)c2cccc(C#N)c2)c(=O)oc2ccccc12	-2.8	-18.7%	11.8%	-15.8	-5.0%	1.5
O=C(NCCO)c1ccc2c3n(nc2c1)-c1ccc(Cl)cc1CO3	54.1*	134.7%	89.4%	-0.1	-3.4%	79.2*
S=C(Nc1ccc2nsnc2c1)NC1CCCCC1	59.3*	5.7%	61.6%	-61.6*	-2.8%	88.0*
CN(C)c1ccc(CNc2nc3ccccc3s2)cc1	34.5*	-6.2%	137.5%	.	.	67.6*
Cn1cc(C(=O)Nc2ccc(Cl)cc2)c(C(F)(F)F)n1	-2.9	30.3%	-2.8%	?	-7.8%	3.6
O=C(CSc1nnc(-c2ccco2)o1)c1ccc(O)cc1O	7.9	17.7%	0.0%	1.3	2.0%	-7.0
COc1ccccc1N1CCN(c2ncnc3c2nnn3C)CC1	.	.	.	-0.1	.	.
COc1ccc(C(=O)c2c[nH]c(C(=O)NCc3ccco3)c2)cc1	9.6	73.4%	60.5%	40.5	-16.9%	19.6
CCn1cc(C(=O)NCCc2ccccc2)c(=O)c2cc(S(=O)(=O)N(C)C)ccc21	4.4	13.1µM*	?	-18.2	7.6%	-6.0
O=C(c1ccccc1)c1ccc2nc(N3CCN(C(=O)c4ccco4)CC3)c3nncn3c2c1	-2.6	3.29µM*	.	64.5	5.2%	77.8
O=C(NC(=O)N1CCN(c2ccccc2)CC1)c1ccc(Cl)cc1	41.7*	148.6%	196.0%	76.6	?	+
COc1ccc(CCNC(=O)c2cc3sccc3n2Cc2ccc(Cl)cc2)cc1OC	.	.	.	-37.1	.	.
CCCCn1c(=O)c(-[n+]2ccccc2)c([O-])c2ccccc21	0.7	-5.2%	.	-61.6*	14.0%	-8.8
CCCc1cc(NCC2CCCO2)n2c(nc3ccccc32)c1C#N (stereo not given)	-1.8	.	5.22µM*	-5.0	?	-18.8
Cc1ccc(/C=C/c2nc3ccccc3[nH]2)o1	40.0*	?	115.3%	110.5	13.1%	51.3*
C=CCn1cnc2c(c1=O)c1nc3ccccc3nc1n2/N=C/c1cc(OC)c(OC)c(OC)c1	-1.1	5.86µM*	3.7µM*	-14.3	?	-20.7
Cc1ccc(-c2nc(SCC(=O)NCC3CCCO3)c3c(=O)n(C)c(=O)n(C)c3n2)cc1 (stereo not given)	.	.	.	-14.2	.	.
COCCN(C(=O)CC1C(=O)NCCN1CC(c1ccccc1)c1ccccc1)C(C)C (stereo not given)	-0.4	10.4µM*	?	?	10.0%	7.5
CCOC(=O)C1CCN(C(=O)CNC(=O)c2nn(-c3ccc(OC)c(Cl)c3)c(=O)c3ccccc23)CC1	24.7*	?	?	10.3	?	35.1
Cc1cc(NC(=O)CCCSc2nc(-c3ccco3)cc(C(F)(F)F)n2)n(-c2ccccc2)n1	1.6	13.1%	-18.8%	-6.0	11.2µM*	13.0
SMILES	Cycloheximide cs	Pf growth 96h	Pf growth 48h	HCMV inh	HCV inhibitor	Shiga inhibitor
CC(=NCc1cccc(Cl)c1)c1nc(-c2ccco2)oc1O	22.9*	?	?	-5.5	-14.0%	48.6*
Nc1ccccc1SCC(=O)Nc1cccc2ccccc12	17.0	?	-8.1%	50.6	-0.1%	.
Cc1csc(SCC(=O)Nc2cccc(C)c2C)n1	.	-10.6%	-14.7%	-63.5*	-1.1%	.
COc1ccc(CCN2C(=O)CN(C3CCC(C)CC3)C(=O)C2c2ccc(OC(C)C)c(OC)c2)cc1OC (stereo not given)	.	.	.	0.0	.	.
O=C(CSCc1ccccc1)N1CCN(c2ccc(F)cc2)CC1	45.4*	24.8%	19.6%	25.7	11.9%	20.6
CC1(C)NC(=O)N(CCCCOc2ccc3c(c2)CCC3)C1=O	10.9	.	?	-3.7	?	16.4
CC(=O)/C(=N\Nc1ccccc1)Oc1ccc(Br)cc1	.	.	.	-23.1	?	.
COc1ccc(C(=O)c2sc3nc(-c4ccccc4)ccc3c2N)cc1OC	-3.2	?	6.9%	-8.3	?	-16.5
Cc1cc(-n2c(C)nc3ccccc3c2=O)ccc1NC(=O)c1cccc([N+](=O)[O-])c1	.	.	.	-16.0	.	.
Cc1ccc2nc(NC(=O)COC(=O)CSc3nc(C)cc(C)n3)sc2c1	40.5*	51.8%	114.4%	206.8	-2.7%	78.0*
CC(=O)N1CCC(O)(c2ccc3c(c2)OCO3)CC1	1.3	0.0%	-5.7%	5.6	4.0%	-8.7
O=C(CSc1nc2ccccc2nc1Cc1ccccc1)N1CCc2ccccc21	.	.	.	-0.5	.	.
CN(C)C(=O)c1c(NC(=O)c2ccccc2)sc2c1CCC2	2.1	364.4%	-0.4%	21.5	?	2.2
C#CCOCCOCCOCCNc1nc(N2CCN(C(=O)CCCCCCCCCCNC(=O)[C@@H](CCSC)n3cc(CCO)nn3)CC2)nc(N2CCN(C(=O)CCCCCCCCCCNC(=O)[C@H](CCCN=C(N)N)n3cc(C[C@@H](C)CC)nn3)CC2)n1	.	1.17µM*	3.29µM*	.	?	.
CC(C)(C)c1ccc(C(=O)N/C(=C\c2ccco2)C(=O)Nc2ccccc2C(=O)O)cc1	30.7*	12.3%	12.7%	-2.5	19.7%	60.4*
COc1ccc(OC)c2c1sc(=NC(=O)C1CC1)n2C	1.1	15.0%	-11.1%	-5.1	14.1µM*	-2.2
COc1ccc(C(CNC(=O)c2nn(-c3ccccc3)c(=O)c3ccccc23)N2CCOCC2)cc1 (stereo not given)	.	10.4µM*	-49.3%	-30.5	0.4%	.
COc1ccc(C2(c3ccc(OC)cc3)NC(=O)N(Cn3nnc4ccccc4c3=O)C2=O)cc1	-4.5	?	11.7µM*	-23.5	?	-8.7
CCOC(=O)C1CCN(S(=O)(=O)c2cccc(-c3cn4cc(Cl)ccc4n3)c2)CC1	7.4	.	?	?	-13.4%	14.1
CCN(CC)c1nc(-c2ccc(C(C)(C)C)cc2)nc2ccccc12	.	.	.	-14.6	.	.
O=C(NCCNC(=O)c1ccccc1O)c1ccccc1O	-2.2	?	14.3%	?	-4.0%	.
COc1cccc(NC(=O)c2cncs2)c1	1.5	-15.8%	39.2%	21.3	5.9%	-6.1
COc1ccccc1NC(=O)c1sc2nc(C)c(C(=O)Nc3ccc(C)cc3C)c(-c3ccccc3Cl)c2c1N	.	.	.	11.2	.	.
